According to PubChem BioAssay AID1159580 (chemical genetic matrix, 2015):
The whole screen tested about 5,500 compounds, of which about 2,000 (36%) were called active. Roughly 18% stayed inconclusive and do not appear here. Cut-off read from the data, not from the text of the source: active = normalized growth mostly below about 0.91 (no sharp cut-off); inconclusive = no clear call, values can overlap the other calls; inactive = mostly above about 0.92. The list shows a part of the results.

Experiment: chemical genetic growth profiling, strain panel (AID 1159580);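 note: tested at 20 µM; growth read once vehicle control cultures reached saturation at 30 °C; 1 = growth at the plate median or of vehicle wells; lower values mean less growth of the strain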
Conditions: S. cerevisiae deletion strains, growth OD

Measured: normalized growth

COc1ccc(-c2coc3cc(O)ccc3c2=O)c(OC)c1O
inactive: locus YAL013W, strain DEP1, active compounds read low 0.991 | locus YAL021C, strain ccr4, active compounds read low 0.979 | locus YAL026C, strain drs2, active compounds read low 0.979 | locus YAL030W, strain snc1, active compounds read low 0.947 | locus YBL061C, strain skt5, active compounds read low 0.973 | locus YBR009C, strain hhf1, active compounds read low 0.966 | locus YBR021W, strain FUR4, active compounds read low 1.12 | locus YBR023C, strain chs3, active compounds read low 0.98 | locus YBR171W, strain sec66, active compounds read low 0.983 | locus YBR229C, strain ROT2, active compounds read low 0.949 | locus YBR231C, strain swc5, active compounds read low 0.989 | locus YBR279W, strain paf1, active compounds read low 0.983 | locus YCL011C, strain gbp2, active compounds read low 0.977 | locus YCL016C, strain dcc1, active compounds read low 0.978 | locus YCL029C, strain bik1, active compounds read low 0.972 | locus YCL061C, strain MRC1, active compounds read low 0.991 | locus YCL069W, strain vba3, active compounds read low 0.981 | locus YCR088W, strain abp1, active compounds read low 0.983 | locus YDL005C, strain med2, active compounds read low 0.977 | locus YDL035C, strain GPR1, active compounds read low 1 | locus YDL040C, strain nat1, active compounds read low 0.987 | locus YDL074C, strain BRE1, active compounds read low 1.03 | locus YDL101C, strain DUN1, active compounds read low 0.97 | locus YDL185W, strain tfp1, active compounds read low 0.968 | locus YDL192W, strain arf1, active compounds read low 0.984 | locus YDR001C, strain nth1, active compounds read low 0.983 | locus YDR069C, strain doa4, active compounds read low 0.947 | locus YDR101C, strain arx1, active compounds read low 0.975 | locus YDR137W, strain rgp1, active compounds read low 0.986 | locus YDR159W, strain sac3, active compounds read low 0.953 | locus YDR162C, strain NBP2, active compounds read low 0.966 | locus YDR195W, strain ref2 0.94 | locus YDR297W, strain sur2, active compounds read low 0.979 | locus YDR318W, strain mcm21, active compounds read low 0.99 | locus YDR334W, strain swr1, active compounds read low 0.967 | locus YDR335W, strain msn5, active compounds read low 0.991 | locus YDR388W, active compounds read low 0.988 | locus YDR392W, strain spt3, active compounds read low 0.945 | locus YDR502C, strain sam2, active compounds read low 0.977 | locus YEL003W, strain gim4, active compounds read low 0.976 | locus YEL037C, strain rad23, active compounds read low 0.967 | locus YEL061C, strain CIN8 (second series), active compounds read low 0.967 | locus YEL061C, strain CIN8, active compounds read low 0.985 | locus YER015W, strain faa2, active compounds read low 0.983 | locus YER016W, strain bim1, active compounds read low 0.986 | locus YER110C, active compounds read low 0.962 | locus YER111C, strain swi4, active compounds read low 0.971 | locus YER155C, strain BEM2 (second series), active compounds read low 0.985 | locus YER155C, strain BEM2, active compounds read low 1 | locus YER167W, strain BCK2, active compounds read low 0.983 | locus YFR010W, strain ubp6, active compounds read low 0.968 | locus YGL078C, strain dbp3, active compounds read low 0.986 | locus YGL086W, strain mad1, active compounds read low 0.971 | locus YGL167C, strain pmr1, active compounds read low 0.959 | locus YGL173C, strain kem1, active compounds read low 0.974 | locus YGL227W, strain vid30, active compounds read low 0.957 | locus YGL240W, strain doc1, active compounds read low 0.977 | locus YGL248W, strain PDE1, active compounds read low 0.982 | locus YGL253W, strain hxk2, active compounds read low 0.989 | locus YGR135W, strain pre9, active compounds read low 1.01 | locus YGR252W, strain gcn5, active compounds read low 1.12 | locus YHR013C, strain ard1, active compounds read low 0.933 | locus YHR027C, strain rpn1, active compounds read low 0.989 | locus YHR030C, strain SLT2, active compounds read low 0.99 | locus YHR079C, strain IRE1 (second series), active compounds read low 0.974 | locus YHR094C, strain hxt1, active compounds read low 0.988 | locus YHR129C, strain ARP1, active compounds read low 0.993 | locus YHR142W, strain chs7, active compounds read low 1 | locus YHR200W, strain rpn10, active compounds read low 0.991 | locus YIL066C, strain RNR3, active compounds read low 0.981 | locus YIL073C, strain SPO22, active compounds read low 0.98 | locus YIL125W, strain kgd1, active compounds read low 0.99 | locus YIR030C, strain dcg1, active compounds read low 0.985 | locus YJL092W, strain hpr5, active compounds read low 0.986 | locus YJL095W, strain BCK1 (second series), active compounds read low 0.986 | locus YJL095W, strain BCK1, active compounds read low 0.978 | locus YJL115W, strain asf1, active compounds read low 0.996 | locus YJL129C, strain trk1, active compounds read low 0.966 | locus YJL134W, strain LCB3, active compounds read low 0.983 | locus YJL154C, strain vps35, active compounds read low 0.977 | locus YJL164C, strain tpk1, active compounds read low 0.969 | locus YJL166W, strain qcr8, active compounds read low 0.98 | locus YJL168C, strain set2, active compounds read low 0.993 | locus YJL187C, strain SWE1 (second series), active compounds read low 0.963 | locus YJL187C, strain SWE1, active compounds read low 0.979 | locus YJR043C, strain POL32, active compounds read low 0.985 | locus YKL009W, strain mrt4, active compounds read low 0.965 | locus YKL068W, active compounds read low 0.975 | locus YKL085W, strain MDH1 (second series), active compounds read low 0.976 | locus YKL085W, strain MDH1, active compounds read low 0.976 | locus YKL160W, strain elf1, active compounds read low 0.999 | locus YKR001C, strain vps1, active compounds read low 1 | locus YKR026C, strain gcn3, active compounds read low 0.961 | locus YKR091W, strain srl3, active compounds read low 0.973 | locus YLL001W, strain dnm1, active compounds read low 1 | locus YLL026W, active compounds read low 0.991 | locus YLL041C, strain sdh2, active compounds read low 0.994 | locus YLR027C, strain aat2, active compounds read low 0.976 | locus YLR039C, strain RIC1, active compounds read low 0.97 | locus YLR058C, strain SHM2, active compounds read low 0.972 | locus YLR102C, strain apc9, active compounds read low 0.991 | locus YLR221C, strain rsa3, active compounds read low 0.966 | locus YLR258W, strain gsy2, active compounds read low 0.983 | locus YLR262C, strain YPT6 (second series), active compounds read low 0.977 | locus YLR262C, strain YPT6, active compounds read low 0.907 | locus YLR268W, strain sec22, active compounds read low 0.989 | locus YLR320W, strain mms22, active compounds read low 0.979 | locus YLR330W, strain CHS5, active compounds read low 0.99 | locus YLR342W, strain FKS1 (second series), active compounds read low 0.987 | locus YLR342W, strain FKS1, active compounds read low 0.967 | locus YLR357W, strain rsc2, active compounds read low 0.947 | locus YLR370C, strain arc18, active compounds read low 0.978 | locus YLR371W, strain rom2, active compounds read low 0.983 | locus YLR384C, strain iki3, active compounds read low 0.975 | locus YLR418C, strain cdc73, active compounds read low 1.01 | locus YML016C, strain PPZ1, active compounds read low 0.993 | locus YML032C, strain rad52, active compounds read low 0.983 | locus YML120C, strain ndi1, active compounds read low 0.971 | locus YML124C, strain tub3, active compounds read low 0.991 | locus YMR058W, strain fet3, active compounds read low 0.977 | locus YMR078C, strain ctf18, active compounds read low 0.982 | locus YMR125W, strain sto1, active compounds read low 0.96 | locus YMR129W, active compounds read low 0.981 | locus YMR205C, strain PFK2, active compounds read low 0.953 | locus YMR223W, strain ubp8, active compounds read low 0.981 | locus YMR231W, strain pep5, active compounds read low 0.982 | locus YMR307W, strain GAS1, active compounds read low 1.16 | locus YNL067W, strain RPL9B, active compounds read low 0.972 | locus YNL071W, strain lat1, active compounds read low 0.984 | locus YNL153C, strain GIM3, active compounds read low 0.954 | locus YNL209W, strain ssb2, active compounds read low 0.982 | locus YNL233W, strain BNI4, active compounds read low 1 | locus YNL248C, strain rpa49, active compounds read low 1 | locus YNL250W, strain rad50, active compounds read low 0.99 | locus YNL271C, strain bni1, active compounds read low 0.987 | locus YNL298W, strain CLA4, active compounds read low 0.992 | locus YNL307C, strain MCK1, active compounds read low 0.995 | locus YNL322C, strain KRE1 (second series), active compounds read low 0.953 | locus YNL322C, strain KRE1, active compounds read low 0.99 | locus YNR049C, strain mso1, active compounds read low 0.972 | locus YNR052C, strain pop2, active compounds read low 0.991 | locus YOL012C, strain htz1 0.858 | locus YOL147C, strain pex11, active compounds read low 0.988 | locus YOR001W, strain rrp6, active compounds read low 1 | locus YOR061W, strain CKA2, active compounds read low 0.966 | locus YOR069W, strain VPS5, active compounds read low 0.997 | locus YOR070C, strain gyp1, active compounds read low 0.985 | locus YOR080W, strain dia2, active compounds read low 0.965 | locus YOR083W, strain WHI5, active compounds read low 0.977 | locus YOR106W, strain vam3, active compounds read low 0.992 | locus YOR136W, strain idh2, active compounds read low 0.99 | locus YOR144C, strain elg1, active compounds read low 0.988 | locus YOR184W, strain ser1, active compounds read low 0.974 | locus YOR265W, strain rbl2, active compounds read low 0.985 | locus YOR270C, strain vph1, active compounds read low 0.977 | locus YOR290C, strain snf2, active compounds read low 0.92 | locus YOR316C, strain cot1, active compounds read low 0.984 | locus YPL051W, strain arl3, active compounds read low 1 | locus YPL055C, strain LGE1, active compounds read low 0.984 | locus YPL078C, strain atp4, active compounds read low 0.982 | locus YPL106C, strain sse1, active compounds read low 0.966 | locus YPL240C, strain hsp82, active compounds read low 1 | locus YPR119W, strain clb2, active compounds read low 0.973 | locus YPR141C, strain kar3, active compounds read low 0.985 | locus YPR163C, strain tif3, active compounds read low 0.997 | locus YPR167C, strain met16, active compounds read low 0.997 | strain wtn01, active compounds read low 0.981
